# Inconclusive results are not listed. A call without a number means that no potency is given here. Activity calls are given as the source filed them. Unless noted, calls follow the shape of the dose curve; as a rule, active = well fitted curve in the direction sought with a large enough effect; inconclusive = small, poorly fitted or top-dose-only effect, or another doubt; inactive = no such curve, though single readings can be large; an effect the other way counts as inactive or inconclusive.
# How the values were obtained:
# [1] = NCATS anti-infectives library activity on HEK293 viability as a counter-qHTS vs the C. elegans viability qHTS (AID 1745854); also: potency is read from the fitted curve at half-maximal effect
# Method in brief: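 CellTiter-Glo luminescence, read on a CCD imager, scored viability of HEK293 cells after 24 hr compound exposure at 37C. Library tested in several concentrations, 1:5 steps, up to 41.7 uM; digitonin served as control.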
# [2] = molecular target: Catechol O-methyltransferase (Homo sapiens) (UniProt P21964); test: Confirmatory Screen for Target Class Profiling of Small Molecule Inhibitors of Methyltransferases (AID 1745852; calls by dose curve; also: potency is read from the fitted curve at half-maximal effect); conditions: MTase-Glo luminescence, SAH detection, recombinant enzyme; measured here: COMT max response; stronger effect = lower value
# [3] = molecular target: Guanidinoacetate N-methyltransferase (Homo sapiens) (UniProt Q14353); test: as above; conditions: activity change, negative = inhibition: at 57.3 µM (top of the series) unless noted
# [4] = molecular target: Nicotinamide N-methyltransferase (Homo sapiens) (UniProt P40261); test: as above; conditions: MTase-Glo luminescence, SAH detection, recombinant enzyme; measured here: NNMT max response; stronger effect = lower value
# [5] = molecular target: Phenylethanolamine N-methyltransferase (Homo sapiens) (UniProt P11086); test: as above; conditions: MTase-Glo luminescence, SAH detection, recombinant enzyme; measured here: PNMT max response; stronger effect = lower value
# [6] = molecular target: Glucocorticoid receptor (Homo sapiens) (UniProt P04150); test: GR-GFP Redistribution (AID 450;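 active = compounds whose dose series gives a full or clear partial fitted curve of increased nuclear translocation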; also: potency is read from the fitted curve at half-maximal effect); conditions: U2OS GR-GFP nuclear translocation, laser cytometry, 2 h
# [7] = molecular target: Glucocorticoid receptor (Homo sapiens) (UniProt P04150); test: GR-EFC Redistribution (AID 451; calls by dose curve; also: potency is read from the fitted curve at half-maximal effect); conditions: CHO-K1 GR-EFC translocation, beta-gal luminescence, 2 h
# Method in brief: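 Translocation of GR-ED fusion to nuclear EA restores b-gal, read by luminescence after 1 h room-temperature detection. Engineered CHO-K1 biosensor cells, 1,000/well, exposed 2 h at 37 C to titrations up to 46 uM final.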
# [8] = molecular target: Mitogen-activated protein kinase 10 (Mus musculus) (UniProt Q61831); test: JNK3 AlphaScreen Assay (AID 530; active = well fitted curve in either direction with a large enough effect, not every such curve was filed as active;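 also: kinase came from lysate of stimulated human HepG2 cells; signal reports phosphorylation of biotinylated GST-cJun 1-79 at Ser73 with 10 µM ATP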)
# Method in brief: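 Kinase buffer: 20 mM Tris-HCl pH 7.6, 10 mM MgCl2, 1 mM DTT, 0.1 mM Na3VO4, 0.01% Tween-20; ATP 10 uM. Substrate biotin-GST-cJun(1-79), enzyme from activated HepG2 lysates. Detection by Ser73 phospho-antibody AlphaScreen.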
# [9] = molecular target: 3',5'-cyclic-AMP phosphodiesterase 4B (Homo sapiens) (UniProt Q07343); test: qHTS Assay for Inhibitors of PDE-IV (AID 607; active = well fitted activation curve with a large enough effect in the main read-out, with a control signal flat, not every such curve was filed as active)
# Method in brief: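 ACTOne HEK293 cells carry a modified cAMP-gated CNG channel and express endogenous PDE4; plated 1000 cells/well, compounds up to 22.9 uM final. Membrane-potential dye fluorescence (ex 535/em 590) was read; parental cells received 10 uM forskolin + 100 uM RO 20-1724.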
# [10] = molecular target: Cytochrome P450 2C9 (Homo sapiens) (UniProt P11712); test: qHTS Assay for Inhibitors and Substrates of Cytochrome P450 2C9 (AID 883); also: nearly all actives have a fitted effect of over 60% in size
# Method in brief: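 Luminescent read-out of deoxyluciferin hydroxylation, normalized to 57uM sulphaphenazole (AC100). Reaction: 10nM enzyme, 100uM Luciferin-H (equal to KM), 25mM KPO4, 10 min compound preincubation, then 60 min with NADPH regeneration, both at 37C.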
# [11] = molecular target: Cytochrome P450 3A4 (Homo sapiens) (UniProt P08684); test: qHTS Assay for Inhibitors and Substrates of Cytochrome P450 3A4 (AID 884); also: potency is read from the fitted curve at half-maximal effect; nearly all actives have a fitted effect of over 50% in size
# Method in brief: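 Luminescent readout of luciferin produced by CYP3A4 (20 nM) dealkylation of Luciferin-PPXE, 25 uM (its KM). NADPH-driven reaction ran 60 min at RT after 10 min compound preincubation; data scaled to 57 uM ketoconazole as 100% inhibition.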
# [12] = molecular target: Cytochrome P450 3A4 (Homo sapiens) (UniProt P08684); test: qHTS Assay for Activators of Cytochrome P450 3A4 (AID 885); also: nearly all actives have a fitted effect of over 65% in size
# Method in brief: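 CYP3A4 activity: Luciferin-PPXE O-dealkylation, 25uM substrate, 200mM KPO4, RT throughout. Read-out is luciferase luminescence; higher values reflect activation.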
# [13] = molecular target: Cytochrome P450 2D6 (Homo sapiens) (UniProt P10635); test: qHTS Assay for Inhibitors and Substrates of Cytochrome P450 2D6 (AID 891);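 also: luciferin methyl ether substrate demethylated by CYP2D6 with NADPH regeneration; nearly all actives have a fitted effect of over 60% in size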
# Method in brief: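 Luminescent read-out of luciferin formed by 5 nM human CYP2D6 demethylating 30 uM Luciferin-ME EGE (Km level) over 60 min at room temperature after NADPH regeneration addition. Data normalized to full inhibition by 1.43 uM quinidine.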
# [14] = molecular target: Cytochrome P450 2C19 (Homo sapiens) (UniProt P33261); test: qHTS Assay for Inhibitors and Substrates of Cytochrome P450 2C19 (AID 899); also: nearly all actives have a fitted effect of over 60% in size
# Method in brief: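 Luminescence readout of luciferin formed from 10uM Luciferin-H EGE (KM level) by 5 nM CYP2C19 in 50mM KPO4. 60 min NADPH-driven reaction at 37C after 10 min compound preincubation; data scaled to 57uM ketoconazole inhibition.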
# [15] = molecular target: DNA dC->dU-editing enzyme APOBEC-3G (Homo sapiens) (UniProt Q9HC16); test: qHTS for inhibitors of Vif-A3G interactions: Validation (AID 588379)
# Method in brief: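 Yellow fluorescence (Ex 488, Em 500-530) of Vif-coexpressing HeLa A3G-eYFP cells, scanned by Acumen cytometer, reports blocked A3G degradation. Cells plated at 700/well overnight at 37 deg C before compound addition, then a further overnight compound incubation at 37 deg C.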
# [16] = Viability counterscreen for antagonist of constitutive androstane receptor (CAR) against the NCATS DSHEA and TCM libraries (AID 1794837);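 also: compound exposure lasted 24 h before viability reading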
# Method in brief: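 Counterscreen performed in a 1536-well qHTS format using HepG2-CYP2B6-hCAR cells; samples titrated in the presence of 48 uM CITCO, with viability measured fluorometrically (405/540 nm) after 24 h.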
# [17] = molecular target: Nuclear receptor subfamily 1 group I member 3 (Homo sapiens) (UniProt Q14994); test: Primary qHTS for agonist of constitutive androstane receptor (CAR) against the NCATS DSHEA and TCM libraries (AID 1794839);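 also: HepG2 cells expressing human CAR with a CYP2B6 reporter plus PK11195 antagonist; luciferase reporter luminescence read with ONE-Glo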
# Method in brief: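 Concentration–response screen in HepG2-CYP2B6-hCAR cells under 0.75 µM PK11195; 24 h exposure; luminescent reporter signal with multiplexed fluorescent viability.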
# [18] = HepG2 viability counterscreen (readout 2: ATP content) against the NCATS DSHEA and TCM libraries (AID 1794840);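 also: HepG2 cells exposed to substances for about 24 h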
# Method in brief: (§1)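 After HepG2 cells attach for ~4 h, substances are added and incubated ~24 h at 37C, 5% CO2. GF-AFC fluorescence then CellTiter-Glo luminescence give protease and ATP readouts.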
# [19] = HepG2 viability counterscreen (readout 1: protease activity) against the NCATS DSHEA and TCM libraries (AID 1794841);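 also: cells exposed to compounds for about 24 h before the protease read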
# Method in brief: as §1
# [20] = molecular target: Glutathione peroxidase 1 (Homo sapiens) (UniProt P07203); test: Primary qHTS Assay for Inhibitors of Recombinant Selenoprotein Glutathione Peroxidase 1 (GPX1) (AID 1845191); also: nearly all actives have a fitted effect of over 65% in size
# Method in brief: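 NADPH consumption tracked by fluorescence at 340/450 nm between t=0 and t=15 min, room temperature. Final mix: 10 nM GPX1, 100 nM glutathione reductase, 1 mM GSH, 0.5 mM NADPH, 0.5 mM cumene hydroperoxide, 0.01% BSA; 30 min compound–enzyme preincubation.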
# [21] = molecular target: Cytochrome P450 3A4 (Homo sapiens) (UniProt P08684); test: qHTS for inhibitors of CYP3A4 against the NCATS DSHEA and TCM libraries (AID 1919971);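 also: inhibition lowers luminescence from luciferin made by CYP3A4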
# Method in brief: (§2)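 Substances were tested against enzyme with a pro-luciferin substrate; minus-enzyme wells served as background. After NADPH-initiated oxidation (30-45 min, RT), light was generated with P450-Glo reagent.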
# [22] = molecular target: Cytochrome P450 2D6 (Homo sapiens) (UniProt P10635); test: qHTS for inhibitors of CYP2D6 against the NCATS DSHEA and TCM libraries (AID 1919972)
# Method in brief: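 qHTS, concentration–response format with most substances from 19.5 nM. CYP2D6 + pro-luciferin substrate, 15 min with compound, then 1x NADPH regen, 30–45 min RT dark. Glo detection 30 min, luminescence. Quinidine control.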
# [23] = molecular target: Cytochrome P450 2C9 (Homo sapiens) (UniProt P11712); test: qHTS for inhibitors of CYP2C9 against the NCATS DSHEA and TCM libraries (AID 1919973);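 also: luminogenic pro-luciferin CYP2C9 substrate turned into luciferin with NADPH regeneration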
# Method in brief: as §2
# [24] = molecular target: Cytochrome P450 2C19 (Homo sapiens) (UniProt P33261); test: qHTS for inhibitors of CYP2C19 against the NCATS DSHEA and TCM libraries (AID 1919974);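 also: luminescence from luciferin released by CYP2C19 oxidation of a pro-luciferin substrate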
# Method in brief: as §2
# [25] = KB-3-1 P-gp reporter qHTS against the NCATS DSHEA and TCM libraries (AID 1919975)
# Method in brief: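 Cell viability qHTS: 500 KB-3-1 cells/well, substances in titration, ~72 h, 37C; luminescent CellTiter-Glo read.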
# [26] = qHTS Counterscreen for compound interference against the NCATS DSHEA and TCM libraries (AID 1919978); conditions: firefly luciferase detection reagent interference, luminescence;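 also: compounds preincubated with 1 µM D-luciferin or buffer before detection reagent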
# Method in brief: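 Interference check: test samples were incubated with D-luciferin (final 1 uM) or buffer only for 15 min, room temperature, in a qHTS titration up to 39.8 uM, then developed with detection reagent and read by luminescence.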
# [27] = Dual reporter qHTS for agonist of Pregnane X Receptor (hPXR) against the NCATS DSHEA and TCM libraries: Fluorescence readout (AID 1920058)
# Method in brief: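 Fluorescence read-out for cell viability: CellTiter-Fluor, 1 h at 37 °C, Ex/Em 405/540 nm. This followed ~24 h treatment of hPXR-Luc HepG2 cells with substances in agonist mode.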
# [28] = molecular target: Nuclear receptor subfamily 1 group I member 2 (Homo sapiens) (UniProt O75469); test: Dual reporter qHTS for agonist of Pregnane X Receptor (hPXR) against the NCATS DSHEA and TCM libraries: Luminescence readout (AID 1920059)
# Method in brief: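 Luminescent PXR reporter read (ONE-Glo) after a CellTiter-Fluor viability read, following 24 h, 37C treatment of HepG2 cells stably carrying hPXR-Luc.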
# [29] = molecular target: Nuclear receptor subfamily 1 group I member 2 (Homo sapiens) (UniProt O75469); test: Dual reporter qHTS for antagonist of Pregnane X Receptor (hPXR) against the NCATS DSHEA and TCM libraries: Luminescence Readout (AID 1920060);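 also: HepG2 cells carrying hPXR luciferase reporter stimulated with rifampicin at 2 µM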
# Method in brief: (§3)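 Antagonist mode: rifampicin 2 uM final co-added with compounds to hPXR-LucHepG2 cells for 24 h at 37C. Viability by CellTiter-Fluor, Ex/Em 405/540 nm, 1 h; reporter by ONE-Glo luminescence.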
# [30] = Dual reporter qHTS for antagonist of Pregnane X Receptor (hPXR) against the NCATS DSHEA and TCM libraries: Fluorescence Readout (AID 1920061)
# Method in brief: as §3
# Cytochrome P450 3A4 (Homo sapiens), sequence (P08684 whole entry, looked up): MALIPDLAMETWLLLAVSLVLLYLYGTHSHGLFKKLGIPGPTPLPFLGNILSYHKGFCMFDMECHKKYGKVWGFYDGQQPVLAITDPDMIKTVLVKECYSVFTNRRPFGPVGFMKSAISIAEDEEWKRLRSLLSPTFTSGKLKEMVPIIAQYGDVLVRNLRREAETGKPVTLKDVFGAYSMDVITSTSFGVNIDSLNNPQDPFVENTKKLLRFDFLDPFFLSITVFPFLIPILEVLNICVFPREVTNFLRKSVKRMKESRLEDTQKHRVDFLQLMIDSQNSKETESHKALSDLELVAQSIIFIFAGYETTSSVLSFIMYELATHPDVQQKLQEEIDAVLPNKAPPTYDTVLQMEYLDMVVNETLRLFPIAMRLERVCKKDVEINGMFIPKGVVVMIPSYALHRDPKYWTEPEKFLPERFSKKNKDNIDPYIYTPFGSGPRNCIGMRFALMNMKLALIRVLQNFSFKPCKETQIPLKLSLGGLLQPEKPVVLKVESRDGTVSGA
# Nicotinamide N-methyltransferase (Homo sapiens), sequence (P40261 whole entry, looked up): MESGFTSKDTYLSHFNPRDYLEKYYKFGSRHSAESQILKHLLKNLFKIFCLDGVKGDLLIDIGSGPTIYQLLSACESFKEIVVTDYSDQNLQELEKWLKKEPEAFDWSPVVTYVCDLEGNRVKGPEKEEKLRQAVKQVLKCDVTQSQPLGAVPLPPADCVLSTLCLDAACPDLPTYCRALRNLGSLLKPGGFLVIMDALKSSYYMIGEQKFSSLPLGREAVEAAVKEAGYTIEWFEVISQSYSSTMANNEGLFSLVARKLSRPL
# Cytochrome P450 2D6 (Homo sapiens), sequence (P10635 whole entry, looked up): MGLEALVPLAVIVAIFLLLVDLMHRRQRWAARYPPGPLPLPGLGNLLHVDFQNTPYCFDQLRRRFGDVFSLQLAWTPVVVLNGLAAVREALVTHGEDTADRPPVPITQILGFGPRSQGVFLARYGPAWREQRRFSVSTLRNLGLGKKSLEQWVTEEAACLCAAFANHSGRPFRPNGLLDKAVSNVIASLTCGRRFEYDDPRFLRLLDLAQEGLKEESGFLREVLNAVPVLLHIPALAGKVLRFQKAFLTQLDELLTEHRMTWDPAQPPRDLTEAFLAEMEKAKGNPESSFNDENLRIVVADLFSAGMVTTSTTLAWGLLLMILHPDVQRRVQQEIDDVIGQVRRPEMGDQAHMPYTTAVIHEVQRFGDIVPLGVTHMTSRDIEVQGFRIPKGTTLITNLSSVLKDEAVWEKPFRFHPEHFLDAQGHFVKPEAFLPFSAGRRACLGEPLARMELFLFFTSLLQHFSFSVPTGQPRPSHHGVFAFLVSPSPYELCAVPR
# Nuclear receptor subfamily 1 group I member 2 (Homo sapiens), sequence (O75469 whole entry, looked up): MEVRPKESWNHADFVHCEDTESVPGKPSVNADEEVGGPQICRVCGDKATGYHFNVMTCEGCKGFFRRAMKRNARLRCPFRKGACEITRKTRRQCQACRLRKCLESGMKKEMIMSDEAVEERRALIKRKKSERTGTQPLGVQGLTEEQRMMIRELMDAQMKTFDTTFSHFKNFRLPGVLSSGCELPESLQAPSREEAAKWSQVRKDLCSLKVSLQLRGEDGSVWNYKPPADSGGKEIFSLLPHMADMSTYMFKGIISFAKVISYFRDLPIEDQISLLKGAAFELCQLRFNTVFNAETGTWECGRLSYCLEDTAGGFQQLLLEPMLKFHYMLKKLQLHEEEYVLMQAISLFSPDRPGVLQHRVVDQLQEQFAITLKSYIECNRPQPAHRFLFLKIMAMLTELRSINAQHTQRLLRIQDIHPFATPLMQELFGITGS
# Cytochrome P450 2C19 (Homo sapiens), sequence (P33261 whole entry, looked up): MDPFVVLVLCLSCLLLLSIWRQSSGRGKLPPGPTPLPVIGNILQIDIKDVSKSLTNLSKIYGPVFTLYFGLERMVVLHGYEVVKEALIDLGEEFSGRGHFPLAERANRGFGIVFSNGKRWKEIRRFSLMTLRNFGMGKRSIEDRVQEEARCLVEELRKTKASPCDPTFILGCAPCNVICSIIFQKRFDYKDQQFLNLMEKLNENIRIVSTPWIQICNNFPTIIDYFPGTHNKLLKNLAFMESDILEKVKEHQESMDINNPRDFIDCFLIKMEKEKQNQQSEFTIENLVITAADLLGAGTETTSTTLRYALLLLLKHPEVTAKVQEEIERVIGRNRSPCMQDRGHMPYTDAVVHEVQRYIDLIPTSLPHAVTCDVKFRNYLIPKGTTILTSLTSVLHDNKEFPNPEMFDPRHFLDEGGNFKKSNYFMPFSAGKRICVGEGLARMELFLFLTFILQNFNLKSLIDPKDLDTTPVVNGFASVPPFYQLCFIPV
# Glucocorticoid receptor (Homo sapiens), sequence (P04150 whole entry, looked up, the tested form may be a part): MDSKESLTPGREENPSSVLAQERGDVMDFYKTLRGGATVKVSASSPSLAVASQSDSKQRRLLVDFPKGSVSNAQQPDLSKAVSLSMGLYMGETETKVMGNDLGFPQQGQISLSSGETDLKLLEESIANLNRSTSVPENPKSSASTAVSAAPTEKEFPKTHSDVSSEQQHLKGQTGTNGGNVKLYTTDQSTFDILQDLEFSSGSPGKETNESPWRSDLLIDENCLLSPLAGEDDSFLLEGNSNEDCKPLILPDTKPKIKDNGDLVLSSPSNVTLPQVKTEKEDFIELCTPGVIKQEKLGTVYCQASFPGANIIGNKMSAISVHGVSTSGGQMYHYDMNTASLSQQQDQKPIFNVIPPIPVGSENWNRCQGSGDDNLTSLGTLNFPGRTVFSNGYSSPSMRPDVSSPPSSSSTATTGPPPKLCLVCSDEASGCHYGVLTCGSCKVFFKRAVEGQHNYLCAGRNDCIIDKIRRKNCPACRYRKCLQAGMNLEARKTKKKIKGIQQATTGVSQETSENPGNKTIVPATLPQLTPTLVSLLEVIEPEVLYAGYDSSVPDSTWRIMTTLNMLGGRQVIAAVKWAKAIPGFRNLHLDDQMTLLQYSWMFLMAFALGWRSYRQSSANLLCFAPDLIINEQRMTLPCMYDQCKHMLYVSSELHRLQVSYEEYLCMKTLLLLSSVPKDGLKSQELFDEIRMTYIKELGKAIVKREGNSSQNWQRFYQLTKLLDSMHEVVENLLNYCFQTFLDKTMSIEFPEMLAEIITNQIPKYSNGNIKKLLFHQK
# Cytochrome P450 2C9 (Homo sapiens), sequence (P11712 whole entry, looked up): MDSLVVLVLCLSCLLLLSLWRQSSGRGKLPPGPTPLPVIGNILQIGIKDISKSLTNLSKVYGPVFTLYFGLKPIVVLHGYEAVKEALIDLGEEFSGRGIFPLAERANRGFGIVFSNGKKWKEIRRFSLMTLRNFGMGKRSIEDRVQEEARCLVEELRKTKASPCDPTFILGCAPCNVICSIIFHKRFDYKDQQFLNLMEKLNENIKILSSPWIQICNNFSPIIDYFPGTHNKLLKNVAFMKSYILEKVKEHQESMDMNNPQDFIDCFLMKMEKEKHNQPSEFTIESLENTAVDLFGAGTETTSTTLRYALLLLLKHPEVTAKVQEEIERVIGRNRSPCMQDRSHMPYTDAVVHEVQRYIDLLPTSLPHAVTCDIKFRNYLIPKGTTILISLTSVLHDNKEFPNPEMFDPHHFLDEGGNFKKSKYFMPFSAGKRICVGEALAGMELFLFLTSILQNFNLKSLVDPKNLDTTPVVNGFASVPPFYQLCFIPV
# Catechol O-methyltransferase (Homo sapiens), sequence (P21964 whole entry, looked up): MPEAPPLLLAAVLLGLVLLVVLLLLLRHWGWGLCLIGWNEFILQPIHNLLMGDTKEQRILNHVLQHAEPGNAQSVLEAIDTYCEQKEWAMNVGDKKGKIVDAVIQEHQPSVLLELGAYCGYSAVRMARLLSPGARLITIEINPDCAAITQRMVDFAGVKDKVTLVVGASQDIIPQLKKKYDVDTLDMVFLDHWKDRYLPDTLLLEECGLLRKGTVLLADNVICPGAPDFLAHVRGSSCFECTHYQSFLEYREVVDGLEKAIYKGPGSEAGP
# Phenylethanolamine N-methyltransferase (Homo sapiens), sequence (P11086 whole entry, looked up): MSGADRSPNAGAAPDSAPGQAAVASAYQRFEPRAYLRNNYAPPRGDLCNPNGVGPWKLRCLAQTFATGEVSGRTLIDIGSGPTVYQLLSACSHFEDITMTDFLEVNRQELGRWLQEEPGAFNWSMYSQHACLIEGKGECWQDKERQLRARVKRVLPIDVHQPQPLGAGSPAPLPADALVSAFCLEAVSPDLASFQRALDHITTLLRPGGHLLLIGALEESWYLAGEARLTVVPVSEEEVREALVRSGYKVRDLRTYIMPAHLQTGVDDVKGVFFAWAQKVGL
# 3',5'-cyclic-AMP phosphodiesterase 4B (Homo sapiens), sequence (Q07343 whole entry, looked up): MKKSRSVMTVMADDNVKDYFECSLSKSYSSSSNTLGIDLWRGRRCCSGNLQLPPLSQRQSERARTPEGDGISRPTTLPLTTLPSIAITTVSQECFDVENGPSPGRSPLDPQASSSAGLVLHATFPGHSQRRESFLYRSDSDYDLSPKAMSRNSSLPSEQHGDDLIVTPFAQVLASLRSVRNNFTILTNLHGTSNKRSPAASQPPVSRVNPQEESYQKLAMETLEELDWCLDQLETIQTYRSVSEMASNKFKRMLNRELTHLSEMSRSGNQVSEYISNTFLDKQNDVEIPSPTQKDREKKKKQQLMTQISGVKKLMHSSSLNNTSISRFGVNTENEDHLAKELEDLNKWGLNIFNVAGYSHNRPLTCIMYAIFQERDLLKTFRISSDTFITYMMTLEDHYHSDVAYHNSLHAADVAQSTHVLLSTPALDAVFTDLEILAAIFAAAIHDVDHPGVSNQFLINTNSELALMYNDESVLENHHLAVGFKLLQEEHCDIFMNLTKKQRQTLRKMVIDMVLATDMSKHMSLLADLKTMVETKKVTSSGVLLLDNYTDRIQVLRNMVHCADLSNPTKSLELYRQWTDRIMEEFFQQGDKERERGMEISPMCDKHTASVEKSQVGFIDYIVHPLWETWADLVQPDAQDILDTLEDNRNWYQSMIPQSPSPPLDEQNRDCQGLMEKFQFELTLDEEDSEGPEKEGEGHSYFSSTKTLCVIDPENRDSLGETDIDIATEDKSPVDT
# Glutathione peroxidase 1 (Homo sapiens), sequence (P07203 whole entry, looked up): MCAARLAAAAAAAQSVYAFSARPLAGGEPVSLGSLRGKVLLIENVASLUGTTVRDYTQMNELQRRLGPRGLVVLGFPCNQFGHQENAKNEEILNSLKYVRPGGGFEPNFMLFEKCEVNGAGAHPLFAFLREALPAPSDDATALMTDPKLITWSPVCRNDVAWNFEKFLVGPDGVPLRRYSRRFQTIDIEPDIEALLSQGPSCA
structure (smiles),measurement,setting,value
COC(=O)c1cc(OC)c2c(c1-c1c(CO)cc(OC)c3c1OCO3)OCO2,Potency,[1],inactive
COC(=O)c1cc(O)c(O)c(O)c1,Potency,[1],inactive
C[C@H](NC(=O)[C@H](Cc1ccccc1)NC(=O)OCc1ccccc1)C(=O)CF,Potency,[1],inactive
Oc1ccc(OC2CCCCO2)cc1 (stereo not given),Potency,[1],14.1 µM (active)
COc1cccc(CNC(=O)c2sc(=S)n3c2[nH]c(=O)c2cc4c(cc23)OCO4)c1,activity,[2],-25.7%
same,Potency,[3],42.9 µM (active)
same,activity,[4],-43.7%
same,activity,[5],-28%
CC(C)CS(=O)(=O)c1oc(-c2ccc(F)cc2)nc1S(=O)(=O)c1ccccc1,Potency,[1],3.98 µM (active)
COc1ccc(-c2oc3ccc(C)cc3c(=O)c2O)cc1OC,Potency,[6],> 46 µM (inactive)
same,Potency,[7],> 46 µM (inactive)
same,Potency,[8],inactive
same,Potency,[9],inactive
same,Potency,[10],inactive
same,Potency,[11],3.98 µM (active)
same,outcome,[12],inactive
same,Potency,[13],inactive
same,Potency,[14],inactive
same,outcome,[15],inactive
same,activity,[2],-1%
same,"activity change, negative = inhibition",[3],0%
same,activity,[4],1.6%
same,activity,[5],4.32%
CC(C)Nc1nc2cc(Cl)c(Cl)cc2n1[C@H]1O[C@@H](CO)[C@H](O)[C@@H]1O,Potency,[1],inactive
CC(C)=CCC[C@](C)(OC1OC(COC2OCC(O)C(O)C2O)C(O)C(O)C1O)[C@H]1CC[C@]2(C)[C@@H]1[C@H](O)C[C@@H]1[C@@]3(C)CC[C@H](OC4OC(CO)C(O)C(O)C4OC4OC(CO)C(O)C(O)C4O)C(C)(C)[C@@H]3CC[C@]12C (stereo not given in full),Potency,[1],inactive
same,outcome,[16],inactive
same,Potency,[17],inactive
same,outcome,[18],inactive
same,outcome,[19],inactive
same,Potency,[20],inactive
same,Potency,[21],inactive
same,Potency,[22],inactive
same,Potency,[23],inactive
same,Potency,[24],inactive
same,outcome,[25],inactive
same,max response,[26],4.44% (inactive)
same,outcome,[27],inactive
same,Potency,[28],inactive
same,outcome,[29],inactive
same,outcome,[30],inactive

# Reference: PubChem BioAssay (NCATS)
